Results: PubChem BioAssay
Values joined by “and” are separate entries in the source; they are usually repeats but may differ in a detail not shown here. Equal values may be shown once. Active and inactive are the calls of the source.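 The calls were made as follows, unless noted: active = compounds whose cell count with miR-34 switched on is under 0.7 times the count with it off; inactive = the rest.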

What was measured:
[1] = viability loss with induced miR-34 in A549 – imaging, A549 dox-inducible miR-34, nuclei and caspase counts, primary screen (AID 1347080); conditions: A549 miR-34 inducible, Hoechst nuclei count, 48 h; also: test concentration not given here
[2] = MELAS cybrid and Rieske KO viability enhancers – cell-based, MELAS cybrids, Rieske KO mouse fibroblasts, CellTiter-Glo, primary screen (AID 1508586;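 active = mean z-score across replicates of 1.96 or higher in either the MELAS or the Rieske mutant cell line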;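 also: test concentration not given here; z relative to plate mean and SD of compound and empty wells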); conditions: low glucose
[3] = galactose survival enhancers in mitochondrial complex I cybrids – cell-based, galactose medium, ATP luminescence, primary screen (AID 1645843;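 active = z-score of at least 1.8 in each of two replicates, scored against plate mean and spread of sample wells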;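 also: positive z means more ATP and so rescue of galactose-driven cybrid death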); conditions: complex I mutant cybrid cells, 72 h, stronger effect = higher value
[4] = stronger effect = lower value, cell number ratio, induced over uninduced
[5] = measured here: relative caspase fold change +Dox/-Dox
[6] = measured here: total cells with miR-34 induction, stronger effect = lower value
[7] = measured here: total cells without miR-34 induction
[8] = MELAS cybrid survival, CellTiter-Glo 48 h, stronger effect = higher value
[9] = Rieske KO mouse fibroblast survival, CellTiter-Glo 72 h

Compound	fold change [1, 4]	fold change [1, 5]	cell count [1, 6]	cell count [1, 7]	z-score [2, 8]	z-score [2, 9]	z-score [3]
Cc1ncsc1-c1ccn(CC(=O)Nc2ccnn2Cc2cccs2)n1	0.798 (inactive)	1.89	6540	8190	-0.383 (inactive)	-0.375	-0.525 (inactive)
OCC1OC(Oc2cc(O)cc(C=Cc3ccc(O)cc3)c2)C(O)C(O)C1O (stereo unspecified)	0.967 (inactive) and 0.947 (inactive)	1.94 and 0.831	9700 and 8270	10000 and 8720	-0.124 (inactive)	-0.651	0.4 (inactive)
O=C(O)c1sccc1S(=O)(=O)Nc1ccc(Cl)cc1	0.887 (inactive)	0.469	8810	9930	-0.651 (inactive)	-0.438	0.48 (inactive)
CCc1nc(NC(=O)N(C)Cc2cccc(-n3cccn3)c2)nn1C	0.843 (inactive)	1.39	7990	9480	0.262 (inactive)	-0.471	-0.535 (inactive)
CC1(C)CC(Nc2nccc(-c3cnn(-c4ccccc4)c3)n2)CC(C)(C)N1	0.881 (inactive)	3.09	4870	5530	-0.228 (inactive)	0.372	3.44 (active)
COc1ncccc1C(=O)N1CCOc2ccccc21	1 (inactive)	1.28	8450	8420	0.0792 (inactive)	-0.0817	-0.395 (inactive)
CC(C)=CCn1cnc(=N)c2[nH]cnc21	0.911 (inactive)	0.79	8970	9850	-0.546 (inactive)	-0.741	1.17 (inactive)
CCCN1CCCCC1C(=O)Nc1c(C)cccc1C (stereo unspecified)	0.891 (inactive) and 0.942 (inactive)	1.17 and 1.76	9320 and 9310	10500 and 9880	0.0955 (inactive)	-0.512	0.57 (inactive)
Cc1ccc2c(C(=O)N3C[C@H]4CC[C@H]3C4)cc(-c3cnn(C(C)(C)C)c3)nc2c1	0.854 (inactive)	1.66	6940	8130	-0.72 (inactive)	0.542	1.56 (inactive)
Cc1nsc(NC(=O)N[C@@H]2CCCC[C@H]2c2ccccc2)n1	0.821 (inactive)	1.15	7510	9150	0.535 (inactive)	-0.546	1.12 (inactive)
CCc1ccc(-c2nn(CC(=O)Nc3cnn(C)n3)c3ccccc23)cc1	0.895 (inactive)	1.48	6460	7220	-0.0449 (inactive)	-0.314	1.09 (inactive)
COc1cccc2ncn(Cc3nc4ccccc4o3)c(=O)c12	0.951 (inactive)	1.68	8290	8720	-0.0437 (inactive)	-0.268	-0.545 (inactive)
CCn1ccnc1CN(C)C(=O)c1cc(-c2cnc(N)nc2)nc2c(C)cccc12	0.899 (inactive)	1.48	8320	9260	-1.11 (inactive)	1.17	1.16 (inactive)
